Compounds without any hit were thinned out: in the full panel of roughly 83,000, 20% have a hit.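 Note: values are percent growth. 100 is the growth of untreated cells, values between 100 and 0 indicate rising inhibition; between -100 and 0 indicates cell death.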 Values without a mark were called inactive. Active and inactive are the calls of the source. How the source made its calls: active means growth percent below 10; inactive means the rest.
Key:
Experiment in all cases: NCI-60 one-dose screen, 48 h (100 = growth as untreated, 0 = no growth, -100 = all killed)
Settings in all cases: 10 µM unless noted
[1] = tested on: DU-145 prostate
[2] = tested on: K-562 leukemia
[3] = tested on: MALME-3M melanoma
[4] = tested on: MDA-MB-231 breast
[5] = tested on: RXF 393 renal
[6] = tested on: SF-268 CNS
[7] = tested on: SF-295 CNS
[8] = tested on: SF-539 CNS
[9] = tested on: UACC-257 melanoma
[10] = tested on: M14 melanoma
[11] = tested on: HCT-15 colon
[12] = tested on: HT29 colon
[13] = tested on: SNB-75 CNS
[14] = tested on: SNB-19 CNS
[15] = tested on: U251 CNS
[16] = tested on: PC-3 prostate
[17] = tested on: SK-MEL-5 melanoma
[18] = tested on: UACC-62 melanoma
[19] = tested on: LOX IMVI melanoma
[20] = tested on: SK-MEL-28 melanoma

Row | Compound | growth [1] | growth [2] | growth [3] | growth [4] | growth [5] | growth [6] | growth [7] | growth [8] | growth [9] | growth [10] | growth [11] | growth [12] | growth [13] | growth [14] | growth [15] | growth [16] | growth [17] | growth [18] | growth [19] | growth [20]
1 | Cc1ccc(-c2nc3ccccc3c(=O)n2/N=C/c2cccc3ccccc23)cc1 | 96.9% | 65.5% | 68.6% | 66.8% | 91.8% | 74.1% | 66.8% | 96.5% | 86.4% | 67.5% | 74.3% | 102% | 74.3% | 94.4% | 77% | 63.3% | 75.5% | 69.4% | 63.4% | 85.6%
2 | COc1ccc(C(=O)/C=C/c2cn(-c3ccccc3)nc2-c2cccc(Nc3ccnc4cc(Cl)ccc34)c2)cc1 | 86.5% | 85.9% | 57.4% | 70.8% | 95.2% | 89.3% | 106% | 103% | 90.1% | 110% | 101% | 104% | 99.5% | 93.2% | 94.9% | 87.4% | 88.4% |  | 104% | 95.3%
3 | CCCc1n(Cc2ccc3ccccc3c2)c2ccccc2[n+]1Cc1ccc2ccccc2c1 | 2.32% (active) | -70.8% (active) | -63% (active) | -71.7% (active) | -79.3% (active) | -49.7% (active) | -59.8% (active) | -34.5% (active) | -49.9% (active) | -72% (active) | 4.29% (active) | -72.2% (active) | -18.2% (active) | -76% (active) | -92.6% (active) | -22.8% (active) | -97.3% (active) | -89.2% (active) | -90.5% (active) | -53.6% (active)
4 | CC(C)c1ccc(Cn2ccc3c4c(N)nc(NC5CC5)nc4ccc32)cc1 | -89.5% (active) | -69.7% (active) | -91.6% (active) | -89.6% (active) | -90.9% (active) | -77.6% (active) | -82.8% (active) | -91.5% (active) | -77.8% (active) | -86.2% (active) | -80.6% (active) | -76.2% (active) | -94.4% (active) | -85.1% (active) | -95.1% (active) | -82% (active) |  | -93.1% (active) | -90.2% (active) | 
5 | Fc1ccc2c(CN3CCO[C@H](COc4cccc(Cl)c4)C3)c[nH]c2c1 | 42.6% | 32.1% | 81.9% | 66.8% | 82.9% | 81.1% | 41.1% | 56.7% | 53.6% | 54.4% | 59.1% | 47.4% | 59% | 56.8% | 44.7% | 36.7% |  | 60.2% | 45.9% | 
6 | C=CCn1c(C)nc2cc(Nc3nc(N4CCOCC4)nc4nc[nH]c34)ccc21 | 109% | 71% | 97.7% | 77.7% | 85.1% | 99% | 85% | 87.3% | 94% | 97% | 90.9% | 99.7% | 80.4% | 95.4% | 91.3% | 79.9% | 96.2% | 88.9% | 95.2% | 102%
7 | Cc1cc(C)c(C#N)c(SCC(=O)c2sc3c(C#N)c(C)cc(C)[n+]3c2[O-])n1 | -6.34% (active) | 5.26% (active) | 17.5% | 15.2% | -21.5% (active) | 22.9% | -52.3% (active) | -11.3% (active) | 51.9% | 12.2% | 15.9% | -26.1% (active) | 9% (active) | 75.5% | 7.69% (active) | 24% | 10.8% | 47.9% | 20.4% | 30.3%
8 | CNCc1cccc2c1OCCOCCOCCC(C)S(=O)(=O)c1ccc(cc1)-c1cnc(N)c(n1)C(=O)N2 (stereo not given) | 24.1% | 7.1% (active) | 75.3% | 57.4% | 16.4% | 54.2% | 98.8% | 25% | 50.6% | 52% | 17.8% | 15.1% | 10.5% | 53.8% | 19.2% | 32.3% | 78.8% |  | 48.8% | 
9 | CC(=O)N1N=C(c2ccc(C)cc2)CC1c1cn(-c2ccccc2)nc1-c1cccc(Nc2ccnc3cc(Cl)ccc23)c1 (stereo not given) | 34.3% | 15.1% | -2.79% (active) | 58.9% | 67.8% | 73.7% | 109% | 99.4% | 106% | 87.3% | 62.2% | 47.7% | 102% | 83.4% | 14.9% | 99.8% | 73.8% | 82.2% | 10.4% | 51.9%
10 | Cc1c(-c2ccc(-c3ccccc3F)cc2)nc2ccc(F)cc2c1C(=O)O | 42.5% | 26.3% | 62.8% | 65.2% | 37.2% | 50.7% | 22.8% | 29% | 19.8% | 53.7% | 29% | 28.3% | 60.9% | 41% | 31.9% | 33.2% |  | 39.5% | 9.11% (active) | 
11 | COc1cc2nccc(Oc3ccc(NC(=O)C4(C(=O)Nc5ccc(F)cc5)CC4)cc3)c2cc1O | 77.7% | 9.3% (active) | 64% | 71% | 58.5% | 65.8% | 35.2% | 24.5% | 71.5% | 49.5% | 61.8% | 95.1% | 34% | 82% | 66% | 57.1% | 66.4% |  | 39.8% | 
12 | Cc1cc(C)c([O-])c(CN(C)CCN(C)Cc2cc(C)cc(C)c2[O-])c1.O=C([O-])c1cccc(C(=O)[O-])n1.[Ti+4] | 33.8% | -1.84% (active) | -45.7% (active) | 44.6% | -43.5% (active) | 23.9% | 12.8% | 7.18% (active) | 19.8% | -49.8% (active) | 36.4% | -32.8% (active) | -12.1% (active) | 26.6% | 9.4% (active) | -0.468% (active) | 9.84% (active) | 25.8% | -58.1% (active) | -27.2% (active)
13 | CNC(=O)c1cc(Oc2ccc(NC(=O)c3nc(S(C)(=O)=O)n(C)c3-c3ccc(F)cc3)cc2)ccn1 | 56.9% | 61% | 77.5% | 83% | 58.4% | 70.4% | 70.2% | 85.6% | 96.4% | 50.4% | 57.8% | 71.9% | 43% | 85% | 76.1% | 64.1% | 73.8% | 62% | 62.4% | 95.7%
14 | CN1CCN(Cc2ccc(NC(=O)c3ccc(C#N)c(C#Cc4cnc(N)c5ncccc45)c3)cc2C(F)(F)F)CC1 | 28.8% | -5.03% (active) | -52% (active) | -2.17% (active) | 41.9% | 94.1% | 103% | 54.5% | -20.1% (active) | 3.5% (active) | 1.93% (active) | 4.28% (active) | 112% | 115% | 55.6% | 81.1% | 87% |  | 82.5% | 
15 | O=c1[nH]c2cc(Cl)c(Cl)cc2o1 | 113% | 102% | 117% | 100% | 135% | 103% | 55.9% | 105% | 114% | 105% | 101% | 112% | 92.5% | 109% | 95.1% | 64.6% | 115% | 92.8% | 99.4% | 116%
16 | Clc1cn2cc(-c3ccc(Cl)c(Cl)c3Cl)nc2s1 | 117% | 92.6% | 101% | 98.5% | 99.8% | 103% | -71.5% (active) | 105% | 112% | 95.3% | 93.9% | 112% | 91.4% | 99.8% | 102% | 99.9% | 100% |  | 99.3% | 

Reference: PubChem BioAssay (NCI)
